# Measurements reported in PubChem BioAssay.
# Where “and” joins values, the source holds several entries; their conditions need not be identical. Equal entries are not always repeated. Inconclusive results are not listed. Calls of active or inactive are those of the source.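 Rule for the calls, unless noted: active = compounds whose cell count with miR-34 switched on is under 0.7 times the count with it off; inactive = the rest.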
# How the values were obtained:
# [1] = viability loss with induced miR-34 in A549 – imaging, A549 dox-inducible miR-34, nuclei and caspase counts, primary screen (AID 1347080); settings: A549 miR-34 inducible, Hoechst nuclei count, 48 h
# [2] = blockers of cellular phospholipid synthesis – cell-based, LOPAC library, screen 4, primary screen (AID 1347384; call rule not given here); settings: animal cells, phospholipid biosynthesis inhibition screen; at 10 µM
# [3] = MELAS cybrid and Rieske KO viability enhancers – cell-based, MELAS cybrids, Rieske KO mouse fibroblasts, CellTiter-Glo, primary screen (AID 1508586;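 active = mean z-score across replicates of 1.96 or higher in either the MELAS or the Rieske mutant cell line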;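 note: z relative to plate mean and SD of compound and empty wells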); settings: low glucose
# [4] = molecular target: NAD(+) hydrolase SARM1 (Homo sapiens) (UniProt Q6SZW1); test: blocking NAD cleavage by SARM1 SAM-TIR – cell lysate, NAD-Glo luminescence (AID 1508614;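 active = compound whose remaining NAD level is above about 45 nM, limit read from the data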;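 note: higher remaining NAD means stronger inhibition of SARM1 NADase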); settings: SAM-TIR HEK293T lysate NADase, at 1 µM, stronger effect = higher value
# Chain of NAD(+) hydrolase SARM1 (Homo sapiens) (Q6SZW1 whole entry, looked up, the tested form may be a part): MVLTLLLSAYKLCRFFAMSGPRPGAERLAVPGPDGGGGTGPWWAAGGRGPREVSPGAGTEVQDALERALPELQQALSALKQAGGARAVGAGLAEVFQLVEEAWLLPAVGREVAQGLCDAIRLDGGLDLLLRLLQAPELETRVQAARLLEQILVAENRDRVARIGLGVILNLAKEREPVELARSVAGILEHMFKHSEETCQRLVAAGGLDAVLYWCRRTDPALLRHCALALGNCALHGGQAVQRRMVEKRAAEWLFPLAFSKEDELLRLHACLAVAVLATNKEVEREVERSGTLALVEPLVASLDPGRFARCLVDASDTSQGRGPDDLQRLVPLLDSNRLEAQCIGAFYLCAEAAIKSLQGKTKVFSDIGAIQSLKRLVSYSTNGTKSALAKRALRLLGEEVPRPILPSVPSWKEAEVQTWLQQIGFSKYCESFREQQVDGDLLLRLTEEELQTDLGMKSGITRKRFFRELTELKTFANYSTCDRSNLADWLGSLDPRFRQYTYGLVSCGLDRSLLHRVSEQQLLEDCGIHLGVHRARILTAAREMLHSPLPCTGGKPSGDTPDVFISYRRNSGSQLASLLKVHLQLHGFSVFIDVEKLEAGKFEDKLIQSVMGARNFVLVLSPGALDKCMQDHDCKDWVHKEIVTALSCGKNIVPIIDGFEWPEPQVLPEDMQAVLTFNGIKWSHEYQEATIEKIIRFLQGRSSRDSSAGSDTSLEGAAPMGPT
# [5] = molecular target: Mitogen-activated protein kinase 7 (Homo sapiens) (UniProt Q13164); test: Gal4-ERK5 driven luciferase induction – cell-based, HTS, primary screen (AID 1508626;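 active = luciferase signal above three times the same-plate solvent-only control wells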;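 note: luciferase driven by Gal4-ERK5 fusion binding five Gal4 sites before minimal TATA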); settings: HeLa Gal4-ERK5 transactivation, 18 h, at 5 µM, stronger effect = higher value
# Chain of Mitogen-activated protein kinase 7 (Homo sapiens) (Q13164 whole entry, looked up, the tested form may be a part): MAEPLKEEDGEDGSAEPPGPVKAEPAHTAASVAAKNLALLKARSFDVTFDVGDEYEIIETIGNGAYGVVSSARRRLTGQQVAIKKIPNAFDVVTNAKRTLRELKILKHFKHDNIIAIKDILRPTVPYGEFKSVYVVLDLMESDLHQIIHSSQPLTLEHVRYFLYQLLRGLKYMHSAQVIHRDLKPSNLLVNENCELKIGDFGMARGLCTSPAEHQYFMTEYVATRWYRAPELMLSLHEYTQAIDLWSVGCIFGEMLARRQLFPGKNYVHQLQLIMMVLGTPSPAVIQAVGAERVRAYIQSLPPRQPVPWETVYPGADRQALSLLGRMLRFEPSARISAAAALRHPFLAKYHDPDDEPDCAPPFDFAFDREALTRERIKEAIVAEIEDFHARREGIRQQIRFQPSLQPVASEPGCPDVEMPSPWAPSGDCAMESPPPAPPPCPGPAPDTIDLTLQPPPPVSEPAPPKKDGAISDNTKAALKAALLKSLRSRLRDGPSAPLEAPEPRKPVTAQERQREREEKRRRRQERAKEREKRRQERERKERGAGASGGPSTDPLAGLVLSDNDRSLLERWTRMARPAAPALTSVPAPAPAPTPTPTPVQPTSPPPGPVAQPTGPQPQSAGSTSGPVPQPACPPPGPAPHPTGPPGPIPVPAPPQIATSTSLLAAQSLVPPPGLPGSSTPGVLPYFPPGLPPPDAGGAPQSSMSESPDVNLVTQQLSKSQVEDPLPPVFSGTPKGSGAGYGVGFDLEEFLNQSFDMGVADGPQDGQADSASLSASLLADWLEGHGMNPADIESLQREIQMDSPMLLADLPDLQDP
# [6] = galactose survival enhancers in mitochondrial complex I cybrids – cell-based, galactose medium, ATP luminescence, primary screen (AID 1645843;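 active = z-score of at least 1.8 in each of two replicates, scored against plate mean and spread of sample wells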;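 note: positive z means more ATP and so rescue of galactose-driven cybrid death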); settings: complex I mutant cybrid cells, 72 h, stronger effect = higher value
# [7] = JHH-DIPG-1 glioma cell viability, MIPE5.0 library, CellTiter-Glo luminescence, qHTS (AID 1347067; cut-off not given, nearly all actives have AC50 up to about 26 µM;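 note: cells exposed to compound for 48 hours before readout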); settings: JHH-DIPG-1 glioma viability, CellTiter-Glo ATP luminescence
# [8] = growth inhibition of DIPG cells – cell-based, MIPE4.0 library, CellTiter-Glo luminescence, qHTS (AID 1347066; cut-off not given, nearly all actives have AC50 up to about 30 µM;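 note: cells exposed to compound for 48 hours before readout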); settings: SU-DIPG-VI viability, CellTiter-Glo ATP luminescence
# [9] = stronger effect = lower value, cell number ratio, induced over uninduced
# [10] = measured here: relative caspase fold change +Dox/-Dox
# [11] = measured here: total cells with miR-34 induction, stronger effect = lower value
# [12] = measured here: total cells without miR-34 induction
# [13] = MELAS cybrid survival, CellTiter-Glo 48 h, stronger effect = higher value
# [14] = Rieske KO mouse fibroblast survival, CellTiter-Glo 72 h
SMILES,"fold change [1, 9]","fold change [1, 10]","cell count [1, 11]","cell count [1, 12]",outcome [2],"z-score [3, 13]","z-score [3, 14]",remaining NAD [4],luciferase signal [5],z-score [6],AC50 [7],outcome [8]
C[C@H]1c2cccc(O)c2C(O)=C2C(=O)[C@]3(O)C(O)=C(C(N)=O)C(=O)[C@@H](N(C)C)[C@@H]3[C@@H](O)[C@@H]21,0.948 (inactive) and 0.723 (inactive) and 0.815 (inactive),0.896 and 4.48 and 1.65,1440 and 3910 and 7870,1520 and 5410 and 9650,inactive,0.0416 (inactive) and -0.292 (inactive),-2.32 and -1.86,10 nM (inactive),64 AU (inactive),2.63 (active) and 2.23 (active),,
O=C1Nc2ccc(Cl)cc2[C@@](C#CC2CC2)(C(F)(F)F)O1,0.73 (inactive) and 0.903 (inactive),1.52 and 0.886,6400 and 6960,8760 and 7710,,1.16 (inactive) and -1.54 (inactive),0.346 and 0.0528,,,-1.77 (inactive) and -2 (inactive),20.9 µM (active),
CCCC(C(=O)OCCN(CC)CC)(c1ccccc1)c1ccccc1,0.769 (inactive) and 0.897 (inactive) and 0.979 (inactive),1.28 and 1.07 and 2.3,4500 and 7370 and 10800,5860 and 8210 and 11000,inactive,-2.4 (inactive),0.38,10 nM (inactive),60 AU (inactive),-1.28 (inactive),,
Cc1nnc(SCC2=C(C(=O)O)N3C(=O)[C@@H](NC(=O)Cn4cnnn4)[C@H]3SC2)s1,1.03 (inactive) and 0.804 (inactive) and 0.912 (inactive),1.87 and 0.957 and 4.16,10400 and 8100 and 11000,10100 and 12000,inactive,0.651 (inactive),0.288,10 nM (inactive),28 AU (inactive),-0.3 (inactive),,
CNS(=O)(=O)Cc1ccc2[nH]cc(CCN(C)C)c2c1,,,,,,-0.261 (inactive) and 0.654 (inactive) and -0.798 (inactive),-0.042 and 0.351 and -0.245,10 nM (inactive),,0.385 (inactive) and 0.365 (inactive) and 0.755 (inactive),,inactive
CN(C)CCCN1c2ccccc2Sc2ccccc21,0.997 (inactive) and 0.896 (inactive) and 0.916 (inactive),1.96 and 1.17 and 2.21,7860 and 8360 and 9720,7880 and 9340 and 10600,inactive,-0.514 (inactive),-0.0726,10 nM (inactive),44 AU (inactive),-0.99 (inactive),,
CC1(C)O[C@H]2CC(=O)OC[C@]23[C@H]2CC[C@@]4(C)[C@H](c5ccoc5)OC(=O)[C@H]5O[C@]54[C@]2(C)C(=O)C[C@@H]13,,,,,,,,,80 AU (inactive),,,inactive
CCN(CC)C(C)CN1c2ccccc2Sc2ccccc21 (stereo not given),1.11 (inactive) and 0.804 (inactive) and 0.894 (inactive),1.02 and 1.63 and 0.788,9230 and 7320 and 9620,8340 and 9100 and 10800,inactive,-0.553 (inactive),-0.605,10 nM (inactive),36 AU (inactive),-0.44 (inactive),,
C[N+](C)(C)CCCCCC[N+](C)(C)C,0.986 (inactive) and 1.01 (inactive) and 0.859 (inactive),0.977 and 0.809 and 0.908,10300 and 10200 and 8850,10500 and 10100 and 10300,inactive,0.935 (inactive),0.174,10 nM (inactive),52 AU (inactive),0.205 (inactive) and 0.235 (inactive),,
Cc1nc2n(c(=O)c1CCN1CCC(c3noc4cc(F)ccc34)CC1)CCCC2,,,,,,1.35 (inactive) and -1.13 (inactive) and -0.64 (inactive),0.0817 and 0.437 and -0.833,10 nM (inactive),,-1.22 (inactive) and -0.71 (inactive),,inactive
NCCS,1.1 (inactive) and 0.868 (inactive) and 0.893 (inactive),0.51 and 1.42 and 2.94,11000 and 8060 and 11500,9990 and 9290 and 12900,inactive,-0.14 (inactive),-0.336,10 nM (inactive),76 AU (inactive),0.24 (inactive),,
C=C1c2cccc(O)c2C(O)=C2C(=O)[C@]3(O)C(O)=C(C(N)=O)C(=O)[C@@H](N(C)C)[C@@H]3[C@@H](O)[C@H]12,0.869 (inactive) and 0.999 (inactive),1.25 and 1.82,7110 and 11900,8180 and 11900,,0.00753 (inactive),-2.31,10 nM (inactive),40 AU (inactive),,,
CC[N+](C)(C)Cc1ccccc1Br,0.896 (inactive),1.09,8620,9630,,0.582 (inactive),0.0274,,,,,
CCCCCCCC/C=C\CCCCCCCC(=O)NCc1ccc(O)c(OC)c1,1.07 (inactive) and 0.928 (inactive) and 0.945 (inactive),0.981 and 1.03 and 0.614,10500 and 5740 and 9140,9800 and 6180 and 9670,inactive,,,,,-1.29 (inactive) and -1.24 (inactive),,
